Assay results reported in PubChem BioAssay (EPA / NIEHS).
Where “and” joins values, the source holds several entries; their conditions need not be identical. Equal entries are not always repeated. Records with an inconclusive call do not appear. Calls of active or inactive are those of the source. How the source made its calls, unless noted: active means hit-call score of the fitted dose curve at least 0.9, where 1 is the maximum; inactive means score below 0.9.

How the values were obtained:
[1] = read-out: Monokine induced gamma interferon (MIG), CXCL9 (gene 4283); test: BSK_SAg_MIG: BioMAP Diversity Plus: SAg Assay for Monokine induced gamma interferon (MIG) Biomarker Activity (AID 2283092); conditions: primary human HUVEC with PBMC; actives raise or lower the signal
Outline: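 Measures CXCL9 protein by ELISA in a human vascular primary-cell co-culture (umbilical vein endothelium with PBMC) 24 h after chemical addition. Activity is scored up or down from the DMSO control.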

[2] = BSK_SAg_PBMCCytotoxicity: PBMC Cytotoxicity Assessment in the BioMAP Diversity Plus: SAg Assay (AID 2283093); conditions: primary human HUVEC with PBMC;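 further: PBMC viability measured as Alamar Blue reduction fluorescence at 546/580 nm; fitted both ways against DMSO so a hit may be loss or gain of signal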;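 on AC50: PBMC superantigen activated with SEB plus TSST-1 one hour after compound addition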
Outline: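 Alamar Blue reduction (6 h, ex/em 546/580 nm) read after 90 h culture of PBMC pre-dosed 1 h then stimulated with SEB plus TSST-1, 20 ng/mL each. Gain or loss of signal fitted relative to DMSO.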

[3] = read-out: Interleukin-8 (IL8), CXCL8 (gene 3576); test: BSK_SAg_IL8: BioMAP Diversity Plus: SAg Assay for Interleukin-8 (IL8) Biomarker Activity (AID 2283094); conditions: primary human HUVEC with PBMC; actives raise or lower the signal
Outline: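 Chemicals were dosed onto a human endothelial–PBMC co-culture, and IL-8 was quantified by ELISA after 24 h. Both increases and decreases were fitted relative to DMSO.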

[4] = BSK_SAg_Proliferation: Cell Proliferation Assessment in the BioMAP Diversity Plus: SAg Assay (AID 2283095); conditions: primary human HUVEC with PBMC;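 further: relative cell number as total protein by SRB absorbance in sub-confluent culture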
Outline: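 Absorbance of sulforhodamine B at 560 nm reports total protein in a human vascular endothelial/PBMC co-culture after 96 h chemical exposure. Gain or loss of signal is fitted in both directions against DMSO.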

[5] = BSK_SAg_SRB: Viability Assessment in the BioMAP Diversity Plus: SAg Assay (AID 2283096); conditions: primary human HUVEC with PBMC;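 further: cells read one day after compound addition; hits may be either gain or loss of signal compared with DMSO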
Outline: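 SRB absorbance at 560 nm served as the viability read-out. Cells (HUVEC plus peripheral blood mononuclear cells) were TCA-fixed and stained 24 h post-dosing; activity fitted in both directions against DMSO controls.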

[6] = read-out: E-selectin (Homo sapiens) (UniProt P16581); test: BSK_SAg_Eselectin: BioMAP Diversity Plus: SAg Assay for Eselectin Biomarker Activity (AID 2283091); conditions: primary human HUVEC with PBMC; actives raise or lower the signal
Outline: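 HUVEC co-cultured with PBMC, compound dosed then read at 24 h; E-selectin measured by ELISA. Activity fitted bidirectionally against DMSO as negative control and baseline.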

[7] = molecular target: human CYP19A1, CYP19A1 (gene 1588) (UniProt P11511); test: NVS_ADME_hCYP19A1: NovaScreen (NVS) CYP450-related Enzyme Activity (ADME) Assay for human CYP19A1 (AID 2283098; active means hit-call score of the fitted dose curve at least 0.9, where 1 is the maximum;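 on AC50: potency for inhibitors seen as loss of fluorescent enzyme signal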)
human CYP19A1, CYP19A1 (gene 1588), sequence (P11511 whole entry, looked up): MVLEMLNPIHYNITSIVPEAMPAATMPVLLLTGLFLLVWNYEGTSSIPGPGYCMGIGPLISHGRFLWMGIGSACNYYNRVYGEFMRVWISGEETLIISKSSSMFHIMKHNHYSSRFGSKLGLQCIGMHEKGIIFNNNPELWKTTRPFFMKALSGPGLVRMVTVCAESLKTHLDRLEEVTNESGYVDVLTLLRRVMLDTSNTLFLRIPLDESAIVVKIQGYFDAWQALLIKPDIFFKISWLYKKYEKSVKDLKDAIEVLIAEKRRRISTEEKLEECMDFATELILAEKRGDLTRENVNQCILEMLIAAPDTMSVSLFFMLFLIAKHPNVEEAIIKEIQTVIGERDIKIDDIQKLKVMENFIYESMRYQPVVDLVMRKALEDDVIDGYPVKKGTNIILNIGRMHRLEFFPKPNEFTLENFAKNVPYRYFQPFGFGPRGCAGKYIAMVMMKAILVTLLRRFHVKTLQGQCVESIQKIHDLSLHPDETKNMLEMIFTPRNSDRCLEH
Outline: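 Primary testing was in duplicate at a single 10 uM concentration, with actives followed up in concentration-response series. Fluorescence read-out of recombinant enzyme activity at 0.5 h, cell-free. Acetonitrile was the negative-control baseline.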

[8] = molecular target: human CYP2B6, CYP2B6 (gene 1555) (UniProt P20813); test: NVS_ADME_hCYP2B6: NovaScreen (NVS) CYP450-related Enzyme Activity (ADME) Assay for human CYP2B6 (AID 2283101; active means hit-call score of the fitted dose curve at least 0.9, where 1 is the maximum)
human CYP2B6, CYP2B6 (gene 1555), sequence (P20813 whole entry, looked up): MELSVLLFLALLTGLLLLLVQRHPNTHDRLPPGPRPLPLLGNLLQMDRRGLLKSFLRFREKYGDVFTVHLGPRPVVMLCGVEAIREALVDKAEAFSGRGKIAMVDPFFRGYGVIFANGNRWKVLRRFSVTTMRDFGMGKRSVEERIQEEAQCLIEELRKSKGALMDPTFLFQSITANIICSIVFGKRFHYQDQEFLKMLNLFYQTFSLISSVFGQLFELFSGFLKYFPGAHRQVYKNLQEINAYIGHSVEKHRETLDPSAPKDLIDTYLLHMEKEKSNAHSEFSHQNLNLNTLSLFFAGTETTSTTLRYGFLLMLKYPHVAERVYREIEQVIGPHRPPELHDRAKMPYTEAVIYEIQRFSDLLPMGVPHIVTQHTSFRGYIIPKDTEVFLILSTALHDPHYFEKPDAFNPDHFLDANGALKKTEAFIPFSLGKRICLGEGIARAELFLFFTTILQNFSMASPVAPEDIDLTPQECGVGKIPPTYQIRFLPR
Outline: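 Recombinant protein, specific fluorescent substrate, read at 1 h post-dosing. Primary: single 10 uM, duplicate; follow-up: concentration series. Activity = signal loss vs acetonitrile baseline, with positive and negative controls on every plate.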

[9] = molecular target: human CYP2A6, CYP2A6 (gene 1548) (UniProt P11509); test: NVS_ADME_hCYP2A6: NovaScreen (NVS) CYP450-related Enzyme Activity (ADME) Assay for human CYP2A6 (AID 2283099; active means hit-call score of the fitted dose curve at least 0.9, where 1 is the maximum)
human CYP2A6, CYP2A6 (gene 1548), sequence (P11509 whole entry, looked up): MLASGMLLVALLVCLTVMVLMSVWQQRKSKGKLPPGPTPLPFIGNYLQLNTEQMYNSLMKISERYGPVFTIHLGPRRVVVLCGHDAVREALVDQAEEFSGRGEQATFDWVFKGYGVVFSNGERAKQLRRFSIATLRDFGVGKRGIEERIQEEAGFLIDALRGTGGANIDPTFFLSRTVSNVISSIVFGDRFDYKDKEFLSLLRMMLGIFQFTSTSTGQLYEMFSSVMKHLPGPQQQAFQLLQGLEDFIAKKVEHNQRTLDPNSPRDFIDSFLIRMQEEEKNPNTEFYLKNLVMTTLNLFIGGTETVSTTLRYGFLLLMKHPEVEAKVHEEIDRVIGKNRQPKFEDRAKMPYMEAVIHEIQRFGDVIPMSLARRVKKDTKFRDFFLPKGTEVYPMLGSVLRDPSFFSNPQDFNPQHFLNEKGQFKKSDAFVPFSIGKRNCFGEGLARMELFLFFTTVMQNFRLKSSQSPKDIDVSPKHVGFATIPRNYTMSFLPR
Method: NVS_ADME_hCYP2A6 is a biochemical, single-readout assay that uses extracted gene-proteins from insect cells in a cell-free assay. Measurements were taken 0.5 hour after chemical dosing in a 96-well plate.NVS_ADME_hCYP2A6 is one of one assay component(s) measured or calculated from the NVS_ADME_hCYP2A6 assay. It is designed to make measurements of enzyme activity, a form of enzyme reporter, as detected with fluorescence intensity signals by Fluorescence technology.Data from the assay component NVS_ADME_hCYP2A6 was analyzed into 1 assay endpoint. This assay endpoint, NVS_ADME_hCYP2A6, was analyzed in the positive analysis fitting direction relative to Acetonitrile as the negative control and baseline of activity. Using a type of enzyme reporter, loss-of-signal activity can be used to understand changes in the enzymatic activity as they relate to the gene CYP2A6. Furthermore, this assay endpoint can be referred to as a primary readout, because this assay has produced multiple assay endpoints where this one serves a enzymatic activity function. To generalize the intended target to other relatable targets, this assay endpoint is annotated to the cyp intended target family, where the subfamily is xenobiotic metabolism.
Binding assays used specific radioligands (tritiated, iodinated) with non-radioactive competitive displacement ligands in agonist or antagonist protocols (as indicated) and various reference compounds and inhibitors to titrate specific binding to receptors and transporters. Most enzyme assays (CYPs, kinases, phosphatases, proteases, HDACs) used recombinant protein and specific substrates (fluorescence mostly, some colorimetric and radioactive) and inhibitors, followed by a biochemical separation of substrate and product. All assays for the biochemical HTS were initially run in duplicate at a single concentration (10 uM for CYP450 assays and 25 uM for all others). Assay-chemical combinations meeting a pre-defined threshold (e.g., 30% inhibition and other criteria defined below) were then run in singleton concentration-response format with maximum concentration of 20 uM for CYPs and 50 uM for all others. Each assay was run with positive and negative controls, and concurrent controls on every plate. The follow-up (secondary) screen tested active chemical-pairs in concentration series, as well as a few additional assays not tested in the primary screen, some selected negative inactives, and several cases re-run in the concentration series for confirmatory purposes.

[10] = molecular target: human CYP1A1, CYP1A1 (gene 1543) (UniProt P04798); test: NVS_ADME_hCYP1A1: NovaScreen (NVS) CYP450-related Enzyme Activity (ADME) Assay for human CYP1A1 (AID 2283100; active means hit-call score of the fitted dose curve at least 0.9, where 1 is the maximum)
human CYP1A1, CYP1A1 (gene 1543), sequence (P04798 whole entry, looked up): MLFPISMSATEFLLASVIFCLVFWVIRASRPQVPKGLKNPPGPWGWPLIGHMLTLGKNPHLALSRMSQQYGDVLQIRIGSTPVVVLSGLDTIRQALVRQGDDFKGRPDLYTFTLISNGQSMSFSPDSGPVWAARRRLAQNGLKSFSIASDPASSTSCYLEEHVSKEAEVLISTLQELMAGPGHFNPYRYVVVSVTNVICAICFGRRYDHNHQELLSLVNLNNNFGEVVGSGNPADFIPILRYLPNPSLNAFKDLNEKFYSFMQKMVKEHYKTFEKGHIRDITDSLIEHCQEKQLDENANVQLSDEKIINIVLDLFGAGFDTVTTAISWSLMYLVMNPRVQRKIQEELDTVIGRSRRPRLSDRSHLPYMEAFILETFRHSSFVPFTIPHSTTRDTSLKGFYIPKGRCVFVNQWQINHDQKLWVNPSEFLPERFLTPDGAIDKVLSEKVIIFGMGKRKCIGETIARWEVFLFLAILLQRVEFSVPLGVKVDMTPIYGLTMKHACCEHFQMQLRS
Outline: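 Cell-free fluorescence assay of recombinant human CYP1A1 activity with a specific substrate, read 1 h after dosing. Compounds were screened in duplicate at 10 uM, then hits tested in concentration-response up to 20 uM; acetonitrile served as baseline.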

Measured: AC50

E-selectin (Homo sapiens), sequence (P16581 whole entry, looked up): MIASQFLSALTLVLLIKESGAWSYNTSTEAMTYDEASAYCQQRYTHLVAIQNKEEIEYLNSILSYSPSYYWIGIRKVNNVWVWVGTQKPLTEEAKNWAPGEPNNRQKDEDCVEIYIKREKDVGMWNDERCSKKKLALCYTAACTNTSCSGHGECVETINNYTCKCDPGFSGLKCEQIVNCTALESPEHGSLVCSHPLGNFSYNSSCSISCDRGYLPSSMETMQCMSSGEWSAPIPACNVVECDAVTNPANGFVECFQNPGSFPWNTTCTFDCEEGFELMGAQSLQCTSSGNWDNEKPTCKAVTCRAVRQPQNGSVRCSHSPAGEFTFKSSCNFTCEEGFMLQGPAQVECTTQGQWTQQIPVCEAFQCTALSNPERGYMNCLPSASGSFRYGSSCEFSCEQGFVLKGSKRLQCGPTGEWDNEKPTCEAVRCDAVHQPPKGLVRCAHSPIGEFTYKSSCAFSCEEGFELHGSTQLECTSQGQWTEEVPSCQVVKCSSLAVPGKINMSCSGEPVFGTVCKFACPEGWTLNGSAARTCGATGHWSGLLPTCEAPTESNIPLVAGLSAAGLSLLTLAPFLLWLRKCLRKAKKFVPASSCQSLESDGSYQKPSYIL

CCOC(=O)COc1cc(-c2nn(C)c(OC(F)F)c2Cl)c(F)cc1Cl
inactive: [1] | [2] | [3] | [4] | [5]

CSC1=N[C@@](C)(c2ccccc2)C(=O)N1Nc1ccccc1
inactive: [1] | [5]
active: [6] 8.29 µM | [2] 7.23 µM | [3] 8.81 µM | [4] 9.67 µM

COP(=O)(OC)C(O)C(Cl)(Cl)Cl (stereo not given)
inactive: [1] | [2] | [3] | [5]
active: [4] 8.98 µM

CCC(=NOC/C=C/Cl)C1=C(O)CC(C2CCOCC2)CC1=O (stereo not given)
inactive: [6] | [1] | [2] | [3] | [4] | [5]

CN(C)[C@@H]1C(=O)C(C(N)=O)=C(O)[C@@]2(O)C(=O)C3=C(O)c4c(O)cccc4[C@@](C)(O)[C@H]3[C@H](O)[C@@H]12
inactive: [6] | [1] | [2] | [3] | [4] | [5]

Nc1nc(N)nc(NC2CC2)n1
inactive: [6] | [1] | [2] | [3] | [4] | [5]

CCC(=O)Nc1ccc(Cl)c(Cl)c1
inactive: [6] | [1] | [2] | [3] | [4] | [5]

CCOP(=S)(OCC)OC(Cl)C(Cl)(Cl)Cl (stereo not given)
inactive: [1]
active: [2] 29.9 µM | [3] 25.9 µM | [4] 33.5 µM | [5] 13 µM

CCCCSP(=O)(SCCCC)SCCCC
inactive: [6] | [1]
active: [2] 34.8 µM | [3] 25.9 µM | [4] 36.2 µM | [5] 22.5 µM

CON=C(C(=O)OC)c1ccccc1CON=C(C)c1cccc(C(F)(F)F)c1
active: [6] 2.08 µM | [1] 8.87 µM | [2] 1.59 µM | [3] 3.2 µM | [4] 3.9 µM | [5] 3.82 µM

N#CSCSC#N
active: [6] 11.1 µM | [1] 8.84 µM | [2] 3.25 µM | [3] 11.7 µM | [4] 1.99 µM | [5] 6.08 µM

CC(Oc1cccc(Cl)c1)C(=O)O (stereo not given)
inactive: [6] | [1] | [2] | [3] | [4] | [5]

CC1(C(=O)Nc2ccc(O)c(Cl)c2Cl)CCCCC1
inactive: [6] | [1] | [2] | [3] | [5]

Cc1ccn2nc(S(=O)(=O)Nc3c(F)cccc3F)nc2n1
inactive: [6] | [1] | [2] | [3] | [4] | [5]

CN1COCN(Cc2cnc(Cl)s2)C1=N[N+](=O)[O-]
inactive: [6] | [1] | [2] | [3] | [4] | [5]

CC1=NNC(=O)N(/N=C/c2cccnc2)C1
inactive: [6] | [1] | [2] | [3] | [4] | [5]

CC(C1CC1)C(O)(Cn1cncn1)c1ccc(Cl)cc1 (stereo not given)
active: [7] 5.27 µM | [8] 6.32 µM
not listed: [9] | [10]
inactive: all other assays above

COc1cccc(C(=O)NN(C(=O)c2cc(C)cc(C)c2)C(C)(C)C)c1C
inactive: [6] | [1] | [2] | [3] | [4] | [5]

CCCOCC(=Nc1ccc(Cl)cc1C(F)(F)F)n1ccnc1
inactive: [9]
active: [6] 11.6 µM | [1] 32.4 µM | [2] 31 µM | [3] 15.9 µM | [4] 24.5 µM | [5] 27.9 µM | [7] 0.999 µM | [10] 4.18 µM | [8] 1.58 µM

Cc1nn(-c2cc(NS(C)(=O)=O)c(Cl)cc2Cl)c(=O)n1C(F)F
inactive: [6] | [1] | [2] | [3] | [4] | [5]

CCOP(=O)(OCC)Oc1cc(C)nc(C(C)C)n1
not listed: [8] | [9] | [10]
inactive: all other assays above

CSc1nnc(C(C)(C)C)c(=O)n1N
inactive: [6] | [1] | [2] | [3] | [4] | [5]

O=C(O)c1cc(Oc2ccc(C(F)(F)F)cc2Cl)ccc1[N+](=O)[O-]
inactive: [6] | [1] | [2] | [3] | [4] | [5]

O=[N+]([O-])c1cc(C(F)(F)F)c(Cl)c([N+](=O)[O-])c1Nc1ncc(C(F)(F)F)cc1Cl
active: [6] 1.51 µM and 2.65 µM | [1] 3.49 µM and 2.45 µM | [2] 814 nM and 2.03 µM | [3] 1.81 µM and 3.64 µM | [4] 318 nM and 526 nM | [5] 3.84 µM

C[Si](Cn1cncn1)(c1ccc(F)cc1)c1ccc(F)cc1
active: [6] 19.8 µM | [3] 16.8 µM | [4] 22.5 µM | [7] 3.78 µM | [9] 1.75 µM | [10] 3.27 µM | [8] 0.238 µM
inactive: [1] | [2] | [5]

CC(C)[C@H](C(=O)O[C@H](C#N)c1cccc(Oc2ccccc2)c1)c1ccc(Cl)cc1
active: [6] 12.3 µM | [2] 4.84 µM | [4] 12 µM
inactive: [1] | [3] | [5] | [7]

CCCCN(CC)c1c([N+](=O)[O-])cc(C(F)(F)F)cc1[N+](=O)[O-]
active: [6] 27.6 µM | [2] 24.4 µM | [4] 18.9 µM | [7] 1.93 µM
inactive: [1] | [3] | [5]

O=c1ccc(=O)[nH][nH]1
inactive: [6] | [1] | [2] | [3] | [4] | [5]

COP(=O)(OC)SCn1c(=O)oc2cc(Cl)cnc21
inactive: [1] | [2] | [3]
active: [6] 20 µM | [4] 12.2 µM | [5] 13.4 µM | [8] 9 µM

CSc1nc(NC(C)C)nc(NC(C)C)n1
active: [10] 6.84 µM
not listed: [8] | [9]
inactive: all other assays above

COP(=O)(NC(C)=O)SC (stereo not given)
not listed: [8] | [9] | [10]
inactive: all other assays above

CCc1cnc(C2=NC(C)(C(C)C)C(=O)N2)c(C(=O)O)c1 (stereo not given)
inactive: [1] | [2] | [3] | [4] | [5]

CCOP(=S)(OCC)Oc1ccc2c(C)c(Cl)c(=O)oc2c1
active: [6] 5.21 µM | [4] 5.08 µM | [10] 0.352 µM | [8] 0.433 µM
inactive: [1] | [2] | [3] | [5]

COc1ccc(C(=CC(=O)N2CCOCC2)c2ccc(Cl)cc2)cc1OC
active: [6] 5.93 µM | [1] 25 µM | [2] 9.07 µM | [3] 8.93 µM | [4] 12.9 µM | [7] 4.42 µM | [10] 6.61 µM
inactive: [5]
